A selection: hits, their analogues and other compounds. The true share with any hit is near 7.4%.
KinaseGlo FLuc – Kinase-Glo luciferase inhibition (counter-screen) | Q27757 | Kinase-Glo luciferase, ATP luminescence, 8 min | Potency, µM (doses to about 38.3 µM), without a hit: at the highest dose activity change, negative = inhibition, hits mostly inhibitors | 0.28% of 200,000 active | AID 1379; further: on the % scale 0 is the no-effect control and ±100 the full control effect; nearly all actives have a fitted effect of over 60% in size
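Compounds were added to a substrate mix at pH 7.2 (50 mM imidazole, 10 uM ATP, within the enzyme's linear range), followed by Kinase-Glo detection reagent; luminescence was measured after 8 minutes at ambient temperature.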
Rab9 prom act – activates the Rab9 promoter; 2.8% of 320,000 active; Huh7 Rab9 promoter-luciferase reporter, luminescence, 24 h; Potency, µM (series often up to 9.22 µM), inactives show top-dose activation, negative = inhibition, most hits filed as activators; AID 485297; further: % of control where 0% means no effect; nearly all actives have a fitted effect of over 60% in size
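Huh7 cells stably carrying a Rab9 promoter-luciferase reporter, 1500 cells per well in OP-MEM I with 10% FBS, treated with compound 24 hours at 37C. Luciferase activity read by luminescence after 10 minutes with Amplite reagent.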
NPC1 promoter act – NPC1 promoter activation | Potency, µM (titrated, usually from 9.22 µM), inactives show at the highest dose activation, usual class: activators | 2.4% of 320,000 active | Huh7 NPC1 promoter luciferase reporter, 24 h; further: % of control where 0% means no effect; nearly all actives have a fitted effect of over 60% in size
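Compounds in DMSO were transferred onto Huh7 NPC1-luciferase reporter cells pre-incubated 2 h; after 24 h at 37 °C, Amplite reagent was dispensed and luminescence recorded 10 min later.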
ELG1 genotox – genotoxicity induction in ELG1-luciferase HEK293T cells; HEK293T ELG1-luciferase reporter, luminescence, 16 h; Potency, µM (highest dose often 46 µM), inactives show top-dose activity change, positive = activation, usual class: activators; 1.3% of 330,000 active; AID 504466; further: % of control where 0% means no effect; nearly all actives have a fitted effect of over 60% in size
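Quantitative HTS format in 1536-well plates. HEK293T ELG1-luciferase reporter cells receive test compound and are incubated 16 hr at 37 °C, 5% CO2; ONE-Glo added, 30 min room temperature, then luminescence read.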
FLuc counter – counter-screen for miR-21 project: firefly luciferase inhibitors or activators; P08659; purified FLuc, Km substrates, luminescence inhibition; Potency, µM (highest dose often 57.5 µM), for inactives: at the highest dose activity change, negative = inhibition, usual class: inhibitors; 6.9% of 360,000 active;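 further: plate controls were vehicle for no effect and reference inhibitor for full effect; nearly all actives have a fitted effect of over 55% in size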
Target sequence (P08659 whole entry, looked up): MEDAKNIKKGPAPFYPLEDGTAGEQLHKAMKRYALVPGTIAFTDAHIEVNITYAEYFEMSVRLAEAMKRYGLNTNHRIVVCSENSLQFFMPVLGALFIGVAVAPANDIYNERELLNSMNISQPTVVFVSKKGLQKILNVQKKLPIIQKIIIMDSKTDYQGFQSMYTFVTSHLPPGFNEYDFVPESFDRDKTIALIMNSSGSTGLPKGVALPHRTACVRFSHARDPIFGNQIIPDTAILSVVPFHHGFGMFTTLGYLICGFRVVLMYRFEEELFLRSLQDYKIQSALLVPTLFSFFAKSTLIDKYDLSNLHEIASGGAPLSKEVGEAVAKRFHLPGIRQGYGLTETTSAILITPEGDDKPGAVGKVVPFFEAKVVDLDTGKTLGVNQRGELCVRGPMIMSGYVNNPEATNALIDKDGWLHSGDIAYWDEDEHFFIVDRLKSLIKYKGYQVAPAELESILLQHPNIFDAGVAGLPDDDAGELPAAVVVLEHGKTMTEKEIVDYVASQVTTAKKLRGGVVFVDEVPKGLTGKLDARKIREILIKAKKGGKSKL
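Purified P. pyralis luciferase (10nM final) with 10uM D-luciferin and 10uM ATP (Km levels) in 50mM Tris acetate pH 7.5, 10mM Mg acetate, 0.01% Tween-20, 0.05% BSA; qHTS 6-point titration, ~60 µM downward; luminescence read.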
SMN2 splice up – SMN2 splice variant enhancement. HEK293 SMN2-luciferase splicing reporter, luminescence, 30-36 h. Potency, µM (series often up to 46.1 µM), inactives show top-dose activity change, positive = activation, hits mostly activators. 2.8% of 210,000 active; further: % of control where 0% means no effect; nearly all actives have a fitted effect of over 55% in size
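HEK293 cells carry an SMN2 […]–luciferase reporter in which exon 7 inclusion puts luciferase in frame. Cells were plated 10-12 h before compound addition, then incubated 30-36 h at 37C. ONE-Glo luminescence was read; sodium butyrate at 4.5 mM final served as control.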
* marks the source's active call; other numbers are inactive results; u = inconclusive; x = not tested or not shown; [ ] = another dose, or the depositor's remark. The call rests on the fitted dose curve; in most records, active means well fitted curve in the direction sought with a large enough effect; inconclusive means small, poorly fitted or top-dose-only effect, or another doubt; inactive means no such curve, though single readings can be large; an effect the other way counts as inactive or inconclusive. Potency means the concentration at half of the fitted maximal effect.

SMILES	KinaseGlo FLuc	Rab9 prom act	NPC1 promoter act	ELG1 genotox	FLuc counter	SMN2 splice up
Cc1ccc(-c2cc(-c3ccc(C)cc3O)[nH]n2)cc1	x	0.89µM*	0.71µM*	u	2.4µM*	x
O=C(CSc1nnc(-c2ccccc2Br)o1)N1CCOCC1	x	4µM*	2.8µM*	u	19µM*	x
Fc1cc(Br)ccc1Nc1c2c(nc3nc(-c4cccs4)nn13)CCCC2	x	x	x	x	-17%	x
Cn1c(/C=C/c2ccccc2)nc2ccccc21	7.1µM*	u	0.56µM*	u	0.13µM*	x
CC1=C(C(=O)Nc2ccc(Cl)cc2)C(C(C)C)n2nc(SCc3cccc(C)c3)nc2N1 (configuration not stated)	x	x	x	x	0%	12%
Cc1cccc(NC(=O)c2ccc(CN3CCN(Cc4ccccc4)CC3)cc2)c1	1%	-30%	-23%	-3%	u	x
COc1cc2ccccc2cc1C(=O)Nc1sc2c(c1C(N)=O)CCN(C(C)C)C2	x	-6%	-7%	-1%	9.5µM*	x
Cc1cccn2cc(-c3ccccc3)nc12	-22%	1.8µM*	1.6µM*	u	3µM*	11µM*
CCCCN(CCCNC(=O)c1cc(Nc2ccc(OC)c(OC)c2)nc2ccccc12)Cc1ccccc1	x	x	x	x	-18%	5%
CCc1ccc(S(=O)(=O)Nc2ccc(-c3nc4cccnc4s3)cc2)s1	3%	u	15%	15µM*	u	16µM*
COc1ccc(/C=N/Nc2nncc3ccccc23)c(OC)c1	-6%	u	u	u	9.5µM*	13µM*
CCOc1ccc(CCNc2ncnc3onc(-c4ccc(Cl)cc4)c23)cc1	x	x	x	x	1%	x
CC1=NN(c2ccccc2)C(=O)/C1=C\c1cn(C)c2ccccc12	-2%	2%	-17%	2%	9.5µM*	-3%
CC(=O)c1ccc(OCc2cc(C(=O)N(C)Cc3ccccn3)no2)cc1	x	u	u	u	15µM*	x
CC1CCc2sc(NC(=S)NC(=O)c3ccccc3)c(C#N)c2C1 (configuration not stated)	0%	u	u	10%	12µM*	u
C=CCOC(=O)c1c(C)nc2cc3c(cc2c1C)OCO3	-3%	24%	19%	7%	17µM*	u
COc1ccc2oc3ccccc3c(=O)c2c1	x	0%	-3%	-7%	3%	x
CSc1nnc(-c2ccccc2N=Cc2c(C)[nH]n(-c3ccc4ccccc4c3)c2=O)c(=O)[nH]1	u	7%	18%	19%	9.5µM*	u
CCn1c(/C=C/c2ccccc2Cl)nc2ccccc2c1=O	x	22%	21%	6%	27µM*	x
CN1CCN(CCCN)CC1	-9%[7.66 µM]	x	x	x	x	-4%[9.22 µM]
O=C(Nc1sc2c(c1C(=O)O)CCCCC2)c1cccnc1	x	28%	25%	6%	17µM*	x
COc1ccc(S(=O)(=O)N(C)C)cc1NC(=O)c1ccc2c(c1)OCCO2	x	-6%	0%	1%	-2%	x
NCCc1nc(-c2nc(C(=O)O)cs2)cs1	0%[7.66 µM]	x	x	x	x	-7%[9.22 µM]
CC(=O)Nc1ncc(Cc2cccc(Cl)c2)s1	-3%	-9%	-1%	13%	3%	x
CN1C(=O)c2ccccc2Sc2ccc(NC(=O)N3CCN(c4ccc(F)cc4)CC3)cc21	x	x	x	x	-2%	x
O=C(COc1ccc(Br)cc1Br)NC(=S)Nc1cccc(CO)c1	-2%	0.45µM*	0.35µM*	7.3µM*	3.8µM*	18µM*
COc1ccc2nc(NC(=O)c3ccc(-n4nc(C)cc4C)cc3)sc2c1	-2%	7%	-2%	11%	0%	-23%
CC(C)c1ccc(NC(=O)Nc2csc3c2CCCC3)cc1	x	x	x	x	4.8µM*	-30%
COc1ccc2c(c1)c1c(c(=O)n(-c3cccc(C)c3)c(=O)n1CC(=O)NCc1ccc(C)cc1)n2C	x	x	x	x	0%	x
COc1ccc(-c2[nH]ncc2/C=N\NC(=O)c2cccs2)cc1OC	x	-3%	1%	1%	19µM*	x

Compound activity (PubChem BioAssay)
